Screens as filed in PubChem.
In the library only some 19% were active in any assay of this set; here they are far more common.
HT1080-NT tox: kills 2HG-producing HT-1080-NT fibrosarcoma cells; HT-1080-NT fibrosarcoma viability, CellTiter-Glo ATP luminescence, 48 h; Potency, µM (highest dose often 46.1 µM), inactives show top-dose activity, negative = less viability, actives largely listed as cytotoxic; AID 686970; 360,000 compounds, 1.6% hits;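 further: NT is the 2HG producing partner of a matched IDH1 knockdown line; potency means the concentration at half of the fitted maximal effect; 0% = DMSO-treated cells and -100% = media-only wells without cells; nearly all actives have a fitted effect of over 55% in size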
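HT-1080-NT fibrosarcoma cells (2HG-overproducing), 750 cells/well in RPMI with 5% FBS, dosed after 2 h and incubated 48 h at 37C. CellTiter-Glo luminescence normalized to DMSO and no-cell wells; concentration-response curves fitted and classed.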
DT40 TDP1 CPT: DT40-hTDP1 cell growth loss with CPT. chicken DT40 Tdp1-/-;hTDP1 cells + 20 nM CPT, ATP luminescence, 48 h. Potency, µM (series often up to 46.2 µM), without a hit: top-dose activity change, negative = growth inhibition, hits mostly inhibitors. 420,000 compounds, 12% hits. AID 686979; further: potency means the concentration at half of the fitted maximal effect; nearly all actives have a fitted effect of over 55% in size
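Cell growth measured by CellTiter-Glo luminescence after a minimum 48 h, 37 C compound exposure with 20 nM CPT in Tdp1-knockout DT40 cells stably expressing hTDP1, seeded 400/well; qHTS titration format.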
HT1080 IDH1KD tx: HT-1080 IDH1 knockdown cell toxicity (counter line) | AID 686971 | 360,000 compounds, 2% hits | Potency, µM (top dose mostly 46.1 µM), for the others: at the highest dose activity, negative = toxicity, actives largely listed as cytotoxic | HT-1080 IDH1 knockdown viability, ATP luminescence, 48 h;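 further: potency means the concentration at half of the fitted maximal effect; 0% = DMSO wells and -100% = cell-free medium wells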
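Luminescent ATP read-out (CellTiter-Glo, 10 min at room temperature) after 48 h compound exposure at 37 °C gave viability of IDH1-knockdown HT-1080 cells. Activity was normalised to DMSO and cell-free wells, then fitted as concentration-response curves.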
DT40 TDP1 no CPT: qHTS for Inhibitors of human tyrosyl-DNA phosphodiesterase 1 (TDP1): qHTS in cells in absence of CPT; DT40 Tdp1-/- hTDP1 cells, no CPT, ATP luminescence, 48 h; Potency, µM (titrated, usually from 46.2 µM), for the others: at the highest dose activity change, negative = growth inhibition, hits mostly inhibitors; 420,000 compounds, 15% hits; AID 686978, 2013; further: potency means the concentration at half of the fitted maximal effect; nearly all actives have a fitted effect of over 55% in size
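Cells were dispensed at 400 per well, compounds added by pin tool, plates incubated ≥48 hr at 37 °C, then CellTiter-Glo added for 30 min at room temperature before luminescence reading. Line: DT40 Tdp1-/- complemented with hTDP1; camptothecin omitted.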
IL-1B inflam inh: blocks inflammasome-driven IL-1 beta release; AID 743279; activity change, % at 57.5 µM; 360,000 compounds, 4.7% hits; THP-1 LPS/ATP IL-1B secretion, AlphaLISA, 16 h; hits give low values; in the data active means activity change below about -50%; inconclusive means mostly about -30% to -49%
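Secreted IL-1B measured by AlphaLISA bead assay after 16 h compound exposure of THP-1 cells; compounds (final up to 57.5 uM) added 1 h before LPS (250 ng/mL) and ATP (1.25 mM) stimulation; lower signal means less secretion.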
* = called active by the depositor; ? = inconclusive; · = no result given. Unless noted, the call rests on the fitted dose curve; in most records, active means well fitted curve in the direction sought with a large enough effect; inconclusive means small, poorly fitted or top-dose-only effect, or another doubt; inactive means no such curve, though single readings can be large; an effect the other way counts as inactive or inconclusive. Unless noted, on the % scale 0 is the no-effect control and ±100 the full control effect.

SMILES	HT1080-NT tox	DT40 TDP1 CPT	HT1080 IDH1KD tx	DT40 TDP1 no CPT	IL-1B inflam inh
Cc1ccc(N2C(=O)C(CC(=O)Nc3cccc(F)c3)N(CCc3ccccc3F)C2=O)cc1 (configuration not stated)	·	16µM*	·	21µM*	·
CCn1ncc(NC(=S)NCCc2ccc(OC)c(OC)c2)c1C(N)=O	2%	0%	2%	-24%	24
O=C1N(Cc2cccnc2)C[C@@H]2C[C@@H](c3ccccc3C#Cc3ccccc3)N3CCC[C@@]123	0%	29µM*	?	16µM*	-11
CC1(C)Cc2nc3sc4c(=O)n(CC(=O)NCc5ccco5)cnc4c3cc2CO1	?	4.6µM*	10µM*	8.2µM*	36
Cc1c(CCOC(=O)c2ccc([N+](=O)[O-])cc2)sc[n+]1CC(=O)c1ccccc1	12%	-23%	2%	?	-22
Cc1ccc(CNC(=O)c2cccc(NC(=O)N3CCSc4ncccc43)c2)cc1	·	?	·	21µM*	·
CC(C)(C)S(=O)N1Cc2cc(C(=O)NCc3ccc(Oc4ccccc4)cc3)nc(-c3cccc(-c4cc5ccccc5o4)c3)c2[C@H]1CCO (some centres not stated)	18µM*	?	18µM*	23µM*	-52*
O=C(CNc1cccc2ccccc12)c1ccc([N+](=O)[O-])cc1	4%	15µM*	4%	13µM*	-5
CC1=NN(C(N)=S)C(=O)C1N=Nc1ccc([N+](=O)[O-])cc1 (configuration not stated)	5%	0%	-7%	?	6
CC(NC(=O)c1ccnc(C(C)(C)C)c1)c1ccccc1 (configuration not stated)	2%	-7%	4%	4%	11
COc1cc(C(=O)NCC(c2cccs2)N(C)C)cc(Cl)c1OC(C)C (configuration not stated)	-7%	?	-18%	21µM*	-6
CC(C)C(=O)Nc1c(C(=O)N2CCN(c3ccccc3F)CC2)oc2ccccc12	·	10µM*	·	12µM*	·
c1ccc(-c2nc3ccccn3c2-c2ccccc2)cc1	-17%	?	-28%	12µM*	0
COc1cc(/C=N/NC(=O)c2ccc(CN3c4cccc5cccc(c45)S3(=O)=O)cc2)cc(OC)c1O	-30%	?	-13%	16µM*	51
COc1ccc(CNC(=O)c2ccc(-c3cnn(C)c3)c3ccoc23)cc1OC	1%	-73%	-5%	?	-22
CCOc1ccccc1CNC(=O)CN1C(=O)C2CCCCN2c2ccc(C(=O)N(C)C)cc21 (configuration not stated)	·	-24%	·	?	·
CCCN(CCC)c1ccc(/C=C/c2ccnc3ccccc23)cc1	·	7.1µM*	·	5µM*	·
COc1ccc(C)cc1NC(=O)C/C(C)=N/NC(=O)Cc1cccc2ccccc12	-7%	-22%	-5%	-22%	?
CCOc1ccc(N2C(=O)/C(=C/c3cc(OC)c(OC)c(OC)c3)N(CC(=O)OC)C2=S)cc1	-27%	?	-23%	18µM*	-90*
CCCN(N=Nc1cccc([N+](=O)[O-])c1)c1cccc([N+](=O)[O-])c1	12%	?	7%	?	-51*
Cc1cc(C)c(NC(=O)CN(C2CCCCC2)C2CCCCC2)c(C)c1	4%	23µM*	4%	16µM*	-4
O=C(CN1C(=O)NC2(CCSC2)C1=O)NCc1ccccc1 (configuration not stated)	?	5%	8%	0%	-4
CC(C)(C)c1ccc(OCCON2C(=O)CCC2=O)c(Cl)c1	2%	0%	3%	-22%	5
CC(=O)Nc1ccc(S(=O)(=O)Nc2cc(-c3cn4ccccc4n3)ccc2C)cc1	·	?	·	21µM*	·
Oc1ccc(Cl)cc1CNCC1CCCCC1	-4%	15µM*	-2%	?	-64*
SMILES	HT1080-NT tox	DT40 TDP1 CPT	HT1080 IDH1KD tx	DT40 TDP1 no CPT	IL-1B inflam inh
CSc1ncc(Cl)c(C(=O)Nc2c(C(=O)Nc3cccc(C)c3)oc3ccccc23)n1	·	-1%	·	16%	·
O=c1c2ccccc2c(C=Nc2ccccc2O)c(O)n1-c1nccs1	?	-29%	5%	?	-29
Oc1ccc(Cl)cc1CNC1CCCCC1	-5%	-1%	-2%	?	?
Clc1ccc(-c2ccc(/C=N/Nc3cc(N4CCOCC4)nc(N4CCOCC4)n3)o2)cc1	?	-93%	?	16µM*	?
CCN(C(=O)Cn1c(=O)n(Cc2ccccc2)c(=O)c2ccccc21)c1cccc(C)c1	-7%	-11%	-3%	?	-24
CCOCCCNC(=O)c1cc2c(=O)n(CC)c3ccccc3c2s1	?	?	-29%	?	0
OCCNCc1cc(Br)ccc1OCc1ccc(Cl)cc1	-1%	21µM*	2%	29µM*	?
CCOc1ncccc1C(=O)N1CCN(c2cccc(C)c2C)CC1	0.18µM*	0.52µM*	0.18µM*	0.58µM*	9
Cc1ccsc1/C=N/NC(=O)C(=O)NCC(C)C	19%	13%	23%	-6%	-19
CC(=O)N(Cc1cccs1)Cc1cc2ccc(C)c(C)c2nc1Cl	-14%	18µM*	-12%	21µM*	-8
CC(=O)C[C@H]1c2cc(F)ccc2S(=O)(=O)N1c1ccc(N(C)C)cc1	-1%	15µM*	-3%	13µM*	3
Cc1cc(C)c2cc(CN(Cc3ccco3)C(=O)NCc3ccccc3)c(=O)[nH]c2c1	-17%	9%	-19%	-10%	-58*
CCOc1ncccc1C(=O)NNC(=O)c1csc(N2CCOCC2)n1	-13%	26µM*	-22%	?	-30
O=C(N/N=C/c1c[nH]c2ccccc12)c1[nH]c2ccc(Br)cc2c1-c1ccccc1	7.3µM*	5.8µM*	6.5µM*	3.7µM*	151
CN(C(=O)COc1ccc(Cl)cc1Cl)c1nnc(C23CC4CC(CC(C4)C2)C3)s1	0%	?	2%	?	-3
CCOC(=O)c1c(C)[n+](-c2ccc(C)cc2)c(CC)c2cc(OC)c(OC)cc12	?	2.1µM*	?	2.6µM*	21
O=C(OCC1OC(n2ncc(=O)[nH]c2=O)C(OC(=O)c2ccccc2)C1OC(=O)c1ccccc1)c1ccccc1 (configuration not stated)	-5%	16µM*	-1%	?	6
COc1ccc(OC)c(NC(=O)C(=O)c2cn(CC(=O)N3CCCC3)c3ccccc23)c1	-2%	?	-8%	?	-19
O=C(Nc1ccc(S(=O)(=O)N2CCCC2)cc1)c1cccnc1Cl	4%	1%	10%	-22%	-10
Cc1nn(C)c(C)c1S(=O)(=O)N1CCC(CO)(CC2CCCCO2)CC1 (configuration not stated)	0%	3%	4%	1%	23
CCC1(C)NC(=O)N(CC(=O)Nc2cc(C)on2)C1=O (configuration not stated)	0%	-5%	1%	-7%	1
Cc1c(Cl)c([N+](=O)[O-])nn1CCCC(=O)Nc1cccc(Cl)c1Cl	2%	?	7%	?	-16
CCOc1ccc(-c2nc(CSCC(=O)NCCc3ccccc3)c(C)o2)cc1	·	?	·	18µM*	·
COc1ccc(C)cc1C1=CC(=O)C[C@H](c2ccc(F)cc2)C1	?	?	-27%	?	?
O=c1c(Cc2ccc(F)cc2)c(O)ccn1Cc1cccc(Cl)c1	-2%	?	-9%	16µM*	0
COCCCN(C(C)=O)c1nc(-c2ccc(OC)cc2)cs1	-29%	15µM*	-22%	?	26
